Laboratory results taken from PubChem BioAssay AID764 (NMMLSC, 2007).
Screen size: about 190,000 compounds; about 220 (0.12%) were called active. Not shown: some 2% with an inconclusive outcome.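 The calls were made as follows: active = GTP binding at least 20 percentage points away from the 100% baseline, in either direction, so actives lie on both sides; inconclusive = Compound likely fluorescent itself, or too few beads counted; inactive = the rest.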 What follows is part of a selection rich in actives, with near analogues and random picks from the rest.

target: Ras-related C3 botulinum toxin substrate 1 (Homo sapiens) (UniProt P63000); test: GTP binding modulators of activated mutant Rac1, primary screen, biochemical, bead-based flow cytometry, multiplex, fluorescent GTP (AID 764); details: GST-Rac1 activated beads, at 10 µM, actives lie on both sides, 100% means binding = to untreated wells

Row | SMILES | percent activity (GTP binding)
1 | COc1cc(/C=N/NC(=S)Nc2cccnc2)cc(OC)c1O | 89% (inactive)
2 | CCOc1cc(NC(=S)NCCCN(C)C)c(OCC)cc1NC(=O)C1CC1 | 95% (inactive)
3 | Cc1csc(NC(=O)Nc2ccccc2[N+](=O)[O-])n1 | 97% (inactive)
4 | CCC(=O)N1c2ccccc2NC2=C(C(=O)CCC2)C1c1ccco1 (centres undefined) | 98% (inactive)
5 | O=S(=O)(NCCc1ccc(F)cc1)c1cccc2cccnc12 | 96% (inactive)
6 | COc1ccc(NC(=O)c2c(SC)nsc2SC)cc1 | 100% (inactive)
7 | CC(C)(C)C(=O)CSc1nc2ccccc2o1 | 96% (inactive)
8 | COc1cccc(CC(=O)N2CCCC(CCC(=O)N3CCN(c4ccccn4)CC3)C2)c1 (centres undefined) | 96% (inactive)
9 | Cc1nc2ccccn2c1C(=O)NN=C1CCN(C)CC1 | 98% (inactive)
10 | O=C(c1ccc(F)cc1)n1cc(C(=S)N2CCOCC2)c2ccccc21 | 98% (inactive)
11 | Cn1cc(CN2CCCC(CO)C2)c(-c2ccc(Oc3ccccc3)cc2)n1 (centres undefined) | 94% (inactive)
12 | CC1(C)OC(=O)C(=CSc2ccc(C(C)(C)C)cc2)C(=O)O1 | 96% (inactive)
13 | C1CC1Cc1noc(CN2CCN(CC3CC3)CC2)n1 | 94% (inactive)
14 | COc1cccc(OC)c1C(=O)NC(=S)Nc1ccc(N2CCOCC2)c(Cl)c1 | 95% (inactive)
15 | COc1cc(N2C(=O)c3ccccc3C2=O)c(Cl)cc1C(=O)OCC(=O)N1CCOCC1 | 97% (inactive)
16 | CC(=O)C1C(c2ccc(Cl)cc2)c2c(n[nH]c2C)CC1(C)O (centres undefined) | 97% (inactive)
17 | O=C(CP(=O)(c1ccccc1)c1ccccc1)N1CCOCC1 | 92% (inactive)
18 | CSc1nsc(SC)c1NC(=O)OC1CCCCC1 | 33% (active)
19 | CCOc1ccc(CCN2C(=O)c3cccnc3C2=O)cc1OCC | 97% (inactive)
20 | CCCC(=O)NC(=S)Nc1ccc(CN2CCOCC2)cc1 | 95% (inactive)
21 | CN1CCN(c2ccc(NC(=O)c3ccc4c(c3)OCCO4)cc2Cl)CC1 | 98% (inactive)
22 | COc1ccc(S(=O)(=O)N2CCN(C(=O)c3cc(C)oc3C)CC2)cc1 | 97% (inactive)

Row | SMILES | percent activity (GTP binding)
23 | O=C1c2ccccc2C(=O)N1CCC(O)C[N+](=O)[O-] (centres undefined) | 98% (inactive)
24 | COC(=O)NNC1=CC(=O)CC(C)(C)C1 | 97% (inactive)
25 | Cc1c(Cl)c([N+](=O)[O-])nn1CC(=O)NCC1CCCO1 (centres undefined) | 96% (inactive)
26 | C/C(CC(=O)Nc1ccc(C)cc1C)=N\NC(=O)C(C)C | 98% (inactive)
27 | O=C(O)c1ccc(/C=N/NC(=S)NCc2ccccc2)cc1 | 94% (inactive)
28 | COc1ccc(-c2nc(N)sc2C2(O)C(=O)Nc3c(Br)cc(F)cc32)cc1OC (centres undefined) | 95% (inactive)
29 | Cc1cnc(C(=O)OCC(=O)N2CCc3ccccc32)cn1 | 96% (inactive)
30 | COc1ccc(N2CCN(C(=O)CCSCc3ccccc3F)CC2)cc1 | 92% (inactive)
31 | Cc1cc(C)nc(Nc2ncn[nH]2)n1 | 96% (inactive)
32 | O=C(NCCOc1ccccc1F)Nc1ccc(Br)cc1 | 93% (inactive)
33 | CCOC(=O)c1[nH]cnc1C(=O)Nc1ccccc1C | 95% (inactive)
34 | C=CCn1c(CNC(=O)c2ccco2)nnc1SCC(=O)c1ccc(OC)cc1 | 97% (inactive)
35 | CCN(C(=O)Cc1nc(N)n[nH]1)C1(C(=O)Nc2ccccc2)CCCCC1 | 97% (inactive)
36 | CCOC(=O)N1CCN(CCC(=O)Nc2cc(OC)ccc2OC)CC1 | 96% (inactive)
37 | O=C(CC1CCCCC1)NCc1ccco1 | 92% (inactive)
38 | Cc1cccc2c1N(CCOc1ccccc1)C(=O)C2=O | 98% (inactive)
39 | CCc1cccc(OC2OC(CO)C(O)C(O)C2NC(C)=O)c1 (centres undefined) | 97% (inactive)
40 | Cn1cc(CN2CCCCC2c2ccccn2)c(-c2ccc3c(c2)OCCO3)n1 (centres undefined) | 97% (inactive)
41 | COc1ccc(/C=C/C(=O)c2cc(Br)ccc(=O)c2O)cc1 | 78% (active)
42 | Cc1nc2cc(NCc3cccs3)ccc2n1C | 97% (inactive)
43 | Cc1cc(C(=O)NNC(=O)c2cccc(S(=O)(=O)N3CCOCC3)c2)c2ccccc2n1 | 93% (inactive)
44 | CC(=O)NC1(c2ccc(F)cc2)CCN(C(=O)c2c(F)cccc2F)CC1 | 92% (inactive)

Row | SMILES | percent activity (GTP binding)
45 | CCS(=O)(=O)c1ccc(O)c(NC(=O)COc2ccc(Cl)cc2)c1 | 95% (inactive)
46 | CCc1cc2c(=O)c(-c3nc4ccccc4n3C)c(CCCC(=O)O)oc2cc1OC(=O)C(C)(C)C | 94% (inactive)
47 | O=C(O)c1cccc(NC(=O)c2cc(-c3cccc(Cl)c3)nc3ccccc23)c1 | 93% (inactive)
48 | CCNC(=O)c1ccc(OCC(=O)Nc2ccc(F)cc2)c(OC)c1 | 94% (inactive)
49 | CSc1ncccc1C(=O)NC1CCCCCC1 | 96% (inactive)
50 | CN(C)c1ccc2c(=O)[nH][nH]c(=O)c2c1 | 99% (inactive)
51 | CC(=O)c1ccc(NC(=S)N(Cc2ccccc2)C(C)C2CC2)cc1 (centres undefined) | 93% (inactive)
52 | COC(=O)CN1C(=O)N/C(=C/c2ccc(OC)c(C)c2OC)C1=O | 96% (inactive)
53 | COc1ccc(/C=N/n2c(C)cc(C)cc2=O)cc1 | 97% (inactive)
54 | O=C(CN1CCSCC1)N/N=C/c1ccc(Cl)cc1 | 95% (inactive)
55 | CCc1ccc(N2CC(O)=C(c3nc4ccccc4c(=O)[nH]3)C2=N)cc1 | 94% (inactive)
56 | C=CCN(CC=C)S(=O)(=O)c1ccc(C(=O)Nc2nc3c(s2)CCc2ccccc2-3)cc1 | 54% (active)
57 | Cc1ccc(NC(=S)NC(=O)c2ccc(-c3ccccc3)cc2)c(C)c1 | 92% (inactive)
58 | COc1cccc(/C=C2\SC(=N)N(c3ccc(F)cc3)C2=O)c1 | 93% (inactive)
59 | COC(=O)C1=C(C)N(C)C(=O)NC1c1ccc([N+](=O)[O-])o1 (centres undefined) | 93% (inactive)
60 | Cc1ccc(Nc2c(F)c(F)c(F)c(F)c2C(=O)O)c(C)c1 | 139% [activator] (active)
61 | O=C(C1CC1)N1N=C2CCCCC2C1(O)C(F)(F)F (centres undefined) | 96% (inactive)
62 | CC(=O)Nc1ccc(Sc2ccccc2C(=O)N2CCCC2)cn1 | 98% (inactive)
63 | O=C(O)CCN(Cc1ccccc1)S(=O)(=O)c1c(Cl)cccc1Cl | 95% (inactive)
64 | Cn1cc(Cl)c(C(=O)NNC(=S)Nc2cccc(Cl)c2)n1 | 91% (inactive)
